Screening data (PubChem)
rCAG binder: molecules binding r(CAG) RNA repeats. r(CAG) RNA repeat, TO-PRO-1 dye displacement fluorescence. inhibition, % at 3 µM. 1.3% of 370,000 active;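 active = inhibition above the plate cutoff, the mean of all test compounds on that plate plus 3 SD, cut at about 35% in these data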;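 note: 0% = DMSO alone and 100% = 100 µM mitoxantrone as full dye displacement; higher means more dye released from RNA so lower well fluorescence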
MsrA inh: bovine MsrA inhibition. inhibition, % at 15.5 µM. 0.75% of 360,000 active. purified bovine MsrA, absorbance read-out; in the data active = inhibition above about 4.5%;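 note: 0% = vehicle wells with enzyme and 100% = reference inhibitor wells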
NadD inh: blocks S. aureus nicotinate mononucleotide adenylyltransferase; purified NadD enzyme, colorimetric absorbance read-out; inhibition, % at 20 µM; 0.78% of 360,000 active; AID 602399; in the data active = inhibition above about 26%
bovine MsrA act: activates bovine MsrA enzyme; activation, % at 10.6 µM; 0.3% of 360,000 active; purified bovine MsrA, absorbance read-out; in the data active = activation above about 7.5%;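 note: 0% = vehicle and 100% = reference activator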
rCAG bind conf: r(CAG) RNA repeat binding, confirmation; shares compounds with rCAG binder; TO-PRO-1 dye displacement fluorescence; inhibition, % at 3 µM; 70% of 4,300 active; AID 652065;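 active = inhibition above a per-plate cutoff, the mean inhibition of sample wells plus 3 SD, cut at about 35% in these data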;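 note: loss of TO-PRO-1 fluorescence as compound displaces dye from 1x1 AA loop RNA; 0% = DMSO only wells and 100% = 100 µM mitoxantrone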
DNA CAG counter: disrupts DNA CAG TO-PRO-1 complex, flagging rCAG hits | shares compounds with rCAG binder | d(CAG) DNA oligo TO-PRO-1 dye displacement, fluorescence | inhibition, % at 3 µM | 94% of 4,300 active;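 active = inhibition above its plate's cutoff, the mean test-well inhibition plus 3 SD, cut at about 4.8% in these data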;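 note: 0% = DNA dye mix with DMSO and 100% = 100 µM mitoxantrone; hits displace the dye from DNA and so lower well fluorescence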
DNA CAG DR: counter-screen for rCAG binders: inhibitors of DNA CAG TO-PRO-1 complex; shares compounds with rCAG binder; DNA CAG/GTC duplex TO-PRO-1 dye displacement fluorescence; IC50, µM; 20% of 250 active; AID 686960; in the data active = IC50 below about 10 µM
Starred values were filed as active, the others as inactive; i = inactive; . = not tested or not shown. Shown are actives, neighbours in structure and some others; about 2.7% of the full set was active somewhere.

SMILES	rCAG binder	MsrA inh	NadD inh	bovine MsrA act	rCAG bind conf	DNA CAG counter	others
N/C(=N\N=C\c1cccs1)SC1CC(=O)N(c2ccc(Br)cc2)C1=O (stereo unspecified)	38*	3	13	-12	70*	25*	DNA CAG DR=>30
CCOc1ccccc1N(CC(=O)NCCc1ccc(OC)c(OC)c1)S(=O)(=O)c1ccccc1	43*	1	3	-1	2	0
O=C(NC(Cc1ccccc1)C(=O)O)/C(=C\c1ccco1)NC(=O)c1ccc(Br)cc1 (stereo unspecified)	37*	3	6	-2	34	8.2*
COc1cc([N+](=O)[O-])cc(/C=N/NC(=O)C(C)Nc2cccc3ccccc23)c1O (stereo unspecified)	79*	2	48*	-3	67*	30*
O=C(CCC(=O)c1cccs1)NCC(c1ccc(F)cc1)N1CCOCC1 (stereo unspecified)	12	1	-1	-3	.	.
CCCC(=O)Nc1ccc(S(=O)(=O)Nc2nccs2)cc1	1	1	0	-1	.	.
CCc1cc2c(=O)nc3n(c2s1)Cc1ccccc1/C3=C(/O)c1cccc([N+](=O)[O-])c1	.	.	25	-5	.	.
COc1cc([N+](=O)[O-])cc(/C=N/NC(=O)C(O)(c2ccccc2)c2ccccc2)c1O	38*	3	17	-7	34	13*
CCOc1ccc(CC(=O)N/N=C(\C)c2cccnc2)cc1OCC	-2	0	-7	-9	.	.
CCC(C(=O)O)N1C(=O)/C(=C/C(C)=C/c2ccccc2)SC1=S (stereo unspecified)	61*	2	-2	-2	76*	31*	DNA CAG DR=i
COc1ccccc1NC(=O)c1ccc(NS(=O)(=O)c2ccc(F)c(Cl)c2)cc1	44*	0	-5	-7	54*	14*
COc1cccc(/C=C2\SC(=S)N(C(C(=O)O)c3ccccc3)C2=O)c1OC (stereo unspecified)	63*	1	-2	0	63*	25*
CCC(=O)NC(NC(=S)Nc1ccc(S(N)(=O)=O)cc1)C(Cl)(Cl)Cl (stereo unspecified)	53*	-1	6	-4	4	1
COc1cc(C)ccc1S(=O)(=O)NC(=O)C1(C)CCN1C(=O)c1ccc(C2CCCCC2)cc1 (stereo unspecified)	40*	0	2	-7	38*	8.3*
CN(C(=O)/C=C/c1ccccc1)C1CCCCC1	-8	0	0	-2	.	.
CCOCC(=O)Nc1nc2ccc(S(C)(=O)=O)cc2s1	-2	1	-2	-4	.	.
Cc1ccc(C(=O)Nc2ccccc2C(=O)O)cc1S(=O)(=O)NCc1ccccc1	64*	0	6	-3	50*	17*
Cc1ccc([C@H]2C(C(=O)O)=CC[C@@H](c3cccs3)N2S(=O)(=O)c2ccc(C)cc2)cc1	61*	0	2	-7	48*	17*
COc1ccc(CN2C[C@]3(C=C4CCCCC4n4c(=O)n(-c5ccccc5)c(=O)n43)N=C2NC(=O)c2ccccc2)c(OC)c1 (stereo partly specified)	52*	.	.	.	50*	21*
COC(=O)c1ccc(CNC(=O)c2cc(S(=O)(=O)NCc3ccccc3)ccc2C)cc1	6	-1	-3	-6	.	.
O=C(N[C@@H](Cc1ccccc1)C(=O)N1CCC2CCN(S(=O)(=O)c3ccccc3)CC21)[C@@H]1CCCN1 (stereo partly specified)	2	.	.	.	.	.
CCCCN1CC(C(=O)NCc2ccc(C)cc2)CC1=O (stereo unspecified)	46*	0	-7	-2	0	-1
C/C(=N/N=C1/NC(=O)CC(C(=O)O)S1)c1ccccc1 (stereo unspecified)	2	1	0	3	.	.
C=C(C)C(=O)Nc1ccc(OC(F)(F)C(F)F)c(NC(=O)C(=C)C)c1	44*	0	-2	-10	0	-2
Cc1ccc(C)c(/C=C/C(=O)c2ccccc(=O)c2O)c1	39*	0	10	-6	23	10*
SMILES	rCAG binder	MsrA inh	NadD inh	bovine MsrA act	rCAG bind conf	DNA CAG counter	others
O=C(O)c1cccc(S(=O)(=O)Nc2ccc3oc(=O)sc3c2)c1	42*	0	0	3	7	2
O=C1/C(=C2\C(=O)N(Cc3ccc(F)cc3)c3ccccc32)SC(=S)N1CCS(=O)(=O)O	75*	1	15	-3	83*	47*
CC1=CC(=O)c2ccccc2C1=O	2	0	-1	1	.	.
NC(c1csc(NC(=O)Nc2ccccc2Cl)n1)C1CCCCC1 (stereo unspecified)	23	1	5	-4	.	.
CC(C)(C)c1nnc(SCC(=O)Nc2ccc(N3CCCCC3)cc2)n1N	5	0	-11	-11	.	.
Cc1noc(C)c1S(=O)(=O)NC(=O)C1(C)CCN1C(=O)c1ccccc1CCc1ccccc1 (stereo unspecified)	31	0	0	2	.	.
Cc1cc(S(=O)(=O)NC(=O)[C@H]2O[C@@H](n3cnc4c(N)ncnc43)[C@H](O)[C@@H]2O)ccc1Br	3	0	0	-3	.	.
O=C(O)/C(=C\c1cccc(C(F)(F)F)c1)c1ccc(S(=O)(=O)N2CCCC2)s1	36*	0	3	-2	26	5.5*
N#C/C(=N\Nc1ccc(S(=O)(=O)N2CCCCCC2)cc1)C(N)=S	45*	2	11	-7	44*	14*
O=S(=O)(Nc1ncccn1)c1ccc(NC(=S)N2CCN(c3cccc(C(F)(F)F)c3)CC2)cc1	50*	0	18	-4	59*	16*
CC(C)=CCC/C(C)=C/Cc1c(O)ccc(C(=O)/C=C/c2ccc(O)cc2)c1O	68*	0	0	-5	39*	24*
C#CCOCCOCCOCCNc1nc(N2CCN(C(=O)CCCCCCCCCCNC(=O)[C@H](CO)n3cc(CCCSC)nn3)CC2)nc(N2CCN(C(=O)CCCCCCCCCCNC(=O)[C@H](CCCCN)n3cc(CCO)nn3)CC2)n1	8	-2	18	-8	.	.
COC(=O)COc1cc(OCC(=O)OC)c2c(-c3ccccc3)cc(=O)oc2c1	-4	-1	-4	-3	.	.
Cn1c(O)c(/C=N/NC(=O)c2cc3ccccc3cc2O)c2ccccc21	95*	3	31*	-2	90*	75*
O=C(NC1=N[C@@]2(C=C3CCCCC3n3c(=O)n(-c4ccccc4)c(=O)n32)CN1Cc1ccccc1)c1ccccc1 (stereo partly specified)	42*	.	.	.	38*	15*
Cn1c(CO)cnc1SCC(=O)c1ccc(F)cc1	-1	1	-6	-5	.	.
O=C(CCC1CCCC1)NCCCNC(=O)CCC1CCCC1	-10	-1	-5	-1	.	.
C=CCn1c(SCc2c(Cl)cccc2Cl)nnc1-c1cccc(C)c1	1	.	.	.	.	.
COCc1ccc(C(=O)N(C)CC2CCCN(CCc3ccccc3F)C2)o1 (stereo unspecified)	-7	-1	-4	-1	.	.
